For assay [1], the target named is Estrogen receptor (Homo sapiens) (UniProt P03372). The assay can be described thus: qHTS assay to identify small molecule antagonists of the estrogen receptor alpha (ER-alpha) signaling pathway using the BG1 cell line in the presence of 0.1 nM 17-beta-estradiol (AID 1259244). Further: nearly all actives have a fitted effect of over 50% in size. Further: potency means the concentration at half of the fitted maximal effect. The procedure, abridged:
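VM7Luc4E2 cells (endogenous full-length ER-alpha, stable 4xERE-luciferase) were grown 5 days in phenol red-free medium with charcoal-stripped FBS, then exposed 22 h at 37C to compounds plus 0.1 nM (final) 17beta-estradiol; ONE-Glo luminescence read-out.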

Assay [2] can be described thus: qHTS assay to identify small molecule HDAC inhibitors (AID 1259364). Further: top concentration of the series differs between compounds; nearly all actives have a fitted effect of over 45% in size. The procedure, abridged:
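Wild-type HCT-116 cells were plated overnight, exposed to compounds for 2 h at 37 °C, then given HDAC-Glo class I/II luminogenic reagent for 30 min at room temperature before luminescence was read.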
(In general: In qHTS, concentration-response curves come from the screen itself.)

Assay [3] can be described thus: qHTS assay to identify small molecule HDAC inhibitors - cell viability counter screen (AID 1259365). Further: nearly all actives have a fitted effect of over 50% in size. Further: potency means the concentration at half of the fitted maximal effect. The essentials: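 HCT-116 wild-type, overnight attachment; 2hr drug exposure, 37C; CellTiter-Glo luminescent ATP readout after 30min RT.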
Assay [4] is described as follows: qHTS assay to identify small molecule agonists of the sonic hedgehog signaling (Shh) pathway - cell viability counter screen (AID 1259366). Further: nearly all actives have a fitted effect of over 50% in size. Further: potency means the concentration at half of the fitted maximal effect. The essentials:
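Compounds in DMSO were pin-transferred onto 3T3 Gli1-Luc cells that had settled 4hr; plates then stood 24hr at 37C and 5% CO2. One hour before the end, CellTiter-Fluor was added and fluorescence recorded.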

The nature of assay [5]: qHTS assay to identify small molecule antagonists of the sonic hedgehog signaling (Shh) pathway - cell viability counter screen (AID 1259367). Further: nearly all actives have a fitted effect of over 55% in size. Further: potency means the concentration at half of the fitted maximal effect. The procedure, abridged:
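Using CellTiter-Fluor, viability of Gli1-Luc reporter 3T3 cells is read by fluorescence in the wells used for the Shh luciferase assay. Treatment lasts 23 hr with conditioned medium, then reagent 1 hr at 37C.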

Assay [6] in a line: qHTS assay to identify small molecule agonists of the sonic hedgehog signaling (Shh) pathway (AID 1259368; calls by dose curve; further: nearly all actives have a fitted effect of over 15% in size; further: potency means the concentration at half of the fitted maximal effect). The essentials:
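NIH/3T3-derived 3T3Gli1-Luc cells carrying a stably integrated Gli1 response element–firefly luciferase reporter were plated, left 4 hr at 37 C, then given compounds in DMSO for 24 hr. Luminescence was read 30 min after adding luciferase reagent.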

A short description of assay [7]: qHTS assay to identify small molecule antagonists of the sonic hedgehog signaling (Shh) pathway (AID 1259369; calls by dose curve; further: nearly all actives have a fitted effect of over 45% in size; further: potency means the concentration at half of the fitted maximal effect). The essentials:
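NIH/3T3-derived 3T3Gli1-Luc cells with stably integrated Gli1-Luc reporter were preincubated 4hr at 37 C, then given compounds in DMSO plus Shh conditioned medium and incubated 24hr. Firefly luciferase luminescence read after 30min reagent at room temperature.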

Assay [8] has as its target Estrogen receptor beta (Homo sapiens) (UniProt Q92731). The assay can be described thus: qHTS assay to identify small molecule agonists of the estrogen receptor beta (ER-beta) signaling pathway (AID 1259377; active means well fitted activation curve with a large enough effect in the signal ratio in the repeat runs, not every such curve was filed as active; the % refers to the signal ratio; further: potency means the concentration at half of the fitted maximal effect). The essentials:
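qHTS in ER-beta-UAS-bla HEK293T cells: 6 hr settling, then 16 hr compound at 37C, then LiveBLAzer substrate 2 h at RT before fluorescence reading.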

Several values for one entry are separate records, joined by “and”; a condition that tells them apart may be missing. Identical values can stand only once. Inconclusive results are not listed. Some compounds were tested as several samples or in several runs, with calls that do not always agree. Activity calls are given as the source filed them. Unless noted, the call rests on the fitted dose curve; in most records, active means well fitted curve in the direction sought with a large enough effect in the repeat runs; inconclusive means weak or mixed curves; inactive means no such curve, though single readings can be large; an effect the other way counts as inactive or inconclusive.

Estrogen receptor beta (Homo sapiens), sequence (Q92731 whole entry, looked up): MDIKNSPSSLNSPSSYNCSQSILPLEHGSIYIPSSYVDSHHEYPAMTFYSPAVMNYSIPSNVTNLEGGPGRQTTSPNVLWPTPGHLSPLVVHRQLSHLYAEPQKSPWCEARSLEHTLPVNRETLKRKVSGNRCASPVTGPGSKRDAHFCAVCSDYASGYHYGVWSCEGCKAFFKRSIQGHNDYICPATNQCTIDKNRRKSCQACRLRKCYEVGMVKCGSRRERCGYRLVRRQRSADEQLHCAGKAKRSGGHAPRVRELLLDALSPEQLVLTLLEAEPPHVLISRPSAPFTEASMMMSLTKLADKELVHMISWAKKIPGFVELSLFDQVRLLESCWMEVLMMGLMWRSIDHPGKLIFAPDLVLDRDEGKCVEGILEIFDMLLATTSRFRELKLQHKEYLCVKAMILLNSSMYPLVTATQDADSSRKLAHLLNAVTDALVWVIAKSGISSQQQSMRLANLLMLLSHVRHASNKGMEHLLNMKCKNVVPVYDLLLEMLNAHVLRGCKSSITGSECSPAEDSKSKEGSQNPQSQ
Estrogen receptor (Homo sapiens), sequence (P03372 whole entry, looked up): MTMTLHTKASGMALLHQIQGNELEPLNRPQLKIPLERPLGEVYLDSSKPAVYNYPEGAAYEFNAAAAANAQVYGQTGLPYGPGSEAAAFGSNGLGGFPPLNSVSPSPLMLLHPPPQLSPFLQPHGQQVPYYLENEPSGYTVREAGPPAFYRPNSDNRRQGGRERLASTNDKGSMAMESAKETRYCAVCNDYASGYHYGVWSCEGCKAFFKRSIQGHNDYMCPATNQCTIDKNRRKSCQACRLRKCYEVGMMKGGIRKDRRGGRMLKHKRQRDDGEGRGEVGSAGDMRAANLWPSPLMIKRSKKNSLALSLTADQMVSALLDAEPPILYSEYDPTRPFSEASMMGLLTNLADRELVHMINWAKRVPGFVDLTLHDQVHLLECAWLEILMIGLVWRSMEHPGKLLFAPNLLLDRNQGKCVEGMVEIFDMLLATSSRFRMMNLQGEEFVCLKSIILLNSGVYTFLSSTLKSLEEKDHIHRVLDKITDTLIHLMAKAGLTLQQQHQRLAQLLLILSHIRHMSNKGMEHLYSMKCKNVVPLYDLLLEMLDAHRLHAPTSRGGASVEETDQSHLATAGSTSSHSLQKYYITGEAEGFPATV

For `O=C(O)COc1nc(Cl)c(Cl)cc1Cl`, the Potency entry in assay [1], in assay [2], in assay [3], in assay [4], in assay [5] and in assay [6] was “inactive” in each case. For the same compound, in assay [7], the Potency result was “inactive”.
For `N#CCCC(Br)(C#N)CBr` (stereo not drawn), the Potency entry in assay [1], in assay [2], in assay [3], in assay [6] and in assay [8] was “inactive” in each case. Also, the Potency was 27.3 µM (active) in assay [4], 27.3 µM (active) in assay [5] and 21.7 µM (active) in assay [7].
`Oc1cccc(-c2ccccc2)c1`: the Potency result in assay [1], in assay [2], in assay [3], in assay [4], in assay [5] and in assay [6] was “inactive” in each case. Also, in assay [8], the Potency was 17.2 µM (active).
Take `CCCCCCCCCCCCCN1CC(C)OC(C)C1` (stereo not drawn): the Potency result in assay [1], in assay [2], in assay [3], in assay [4], in assay [5] and in assay [6] was “inactive” each time. Also, the Potency entry in assay [7] and in assay [8] was “inactive” each time.
On to `Cc1cc(C(F)(C(F)(F)F)C(F)(F)F)ccc1NC(=O)c1cccc(I)c1C(=O)NC(C)(C)CS(C)(=O)=O`, for which the Potency result in assay [1], in assay [2], in assay [3], in assay [4], in assay [5] and in assay [8] was “inactive” each time. Also, the Potency in assay [6] was 13.8 µM (active).
Regarding `Cc1ccc(OP(=O)(Oc2ccccc2)Oc2ccccc2)cc1`, the Potency entry in assay [1], in assay [2], in assay [3], in assay [4], in assay [5] and in assay [6] was “inactive” throughout. For the same compound, the Potency in assay [7] is 17.5 µM (active).
On to `Oc1ccc(C2(c3ccc(O)cc3)c3ccccc3-c3ccccc32)cc1`, for which the Potency in assay [1] was 1.72 µM (active); in assay [4], 54.5 µM (active); in assay [5], 27.3 µM (active); in assay [7], 27.3 µM (active). The Potency result in assay [2], in assay [3] and in assay [6] was “inactive” throughout.
On to `O=[N+]([O-])c1ccc(Oc2ccc(C(F)(F)F)cc2[N+](=O)[O-])cc1`, for which the Potency entry in assay [1], in assay [2], in assay [3], in assay [4], in assay [5] and in assay [6] was “inactive” throughout. Also, the Potency result in assay [8] is “inactive”. Moreover, the Potency in assay [7] is 61.1 µM (active).
In the case of `C=CC(=O)N(C)C`, the Potency entry in assay [1], in assay [2], in assay [3], in assay [4], in assay [5] and in assay [6] was “inactive” throughout. Also, the Potency entry in assay [7] and in assay [8] was “inactive” throughout.
On to `CC(=O)c1cc(C(C)(C)C)cc2c1CCC2(C)C`, for which the Potency entry in assay [1], in assay [2], in assay [3], in assay [4], in assay [5] and in assay [6] was “inactive” each time. In addition, the Potency result in assay [7] is “inactive”.
For the compound `Cc1cc(C)c(C2=C(OC(=O)CC(C)(C)C)C3(CCCC3)OC2=O)c(C)c1`, the Potency result in assay [1], in assay [2], in assay [3], in assay [4], in assay [5] and in assay [6] was “inactive” in each case. Further, the Potency entry in assay [7] and in assay [8] was “inactive” throughout.
Turning to `ClC1=C(Cl)[C@]2(Cl)[C@H]3[C@H]([C@H]4C=C[C@H]3C4)[C@@]1(Cl)C2(Cl)Cl`, the Potency result in assay [1], in assay [2], in assay [3], in assay [4], in assay [5] and in assay [6] was “inactive” in each case. The Potency entry in assay [7] was “inactive”.
As for `CCc1cc(C)cc(CC)c1-c1c(OC(=O)C(C)(C)C)n2n(c1=O)CCOCC2`, the Potency entry in assay [1], in assay [2], in assay [3], in assay [6], in assay [7] and in assay [8] was “inactive” each time. The Potency in assay [4] is 27.3 µM (active); in assay [5] it was 15.4 µM (active).
For `CCC[CH2][Sn]([CH2]CCC)([CH2]CCC)[O]C(=O)c1ccccc1`, the Potency was 0.486 µM (active) in assay [1]; 19.3 µM (active) in assay [3]; 0.686 µM (active) in assay [4]; 0.864 µM (active) in assay [5]; 0.172 µM (active) in assay [7]. The Potency entry in assay [2] and in assay [6] was “inactive” each time.
With `CC(C)OC(=S)S`, the Potency result in assay [1], in assay [2], in assay [3], in assay [6] and in assay [8] was “inactive” each time. In addition, the Potency in assay [4] was 30.6 µM (active); in assay [5], 61.1 µM (active).
In the case of `Fc1cccc(Cl)c1CCl`, the Potency entry in assay [1], in assay [2], in assay [3], in assay [4], in assay [5] and in assay [6] was “inactive” in each case. The Potency result in assay [7] and in assay [8] was “inactive” throughout.
Turning to `SCc1ccco1`, the Potency entry in assay [1], in assay [2], in assay [3], in assay [4], in assay [5] and in assay [6] was “inactive” each time. Besides, in assay [7], the Potency was 61.1 µM (active).
As for `CCCN(CCC)CCc1c[nH]c2ccccc12`, the Potency entry in assay [1], in assay [2], in assay [3], in assay [4], in assay [5] and in assay [6] was “inactive” throughout. Further, in assay [8], the Potency entry is “inactive”. Besides, the Potency in assay [7] was 67.7 µM (active).
Take `Cc1cc(C)cc(OP(=O)(Oc2cc(C)cc(C)c2)Oc2cc(C)cc(C)c2)c1`: the Potency entry in assay [1], in assay [2], in assay [3], in assay [4], in assay [5] and in assay [6] was “inactive” in each case. The Potency entry in assay [7] and in assay [8] was “inactive” throughout.
In the case of `CC(c1ccc(O)cc1)c1ccc(O)cc1`, the Potency result in assay [1], in assay [2], in assay [3], in assay [5] and in assay [6] was “inactive” in each case. The Potency entry was “inactive and 61.1 µM (active)” in assay [4]; 22.8 µM (active) and inactive in assay [7].
For `CCCN(CC)CC1COC2(CCC(C(C)(C)C)CC2)O1` (stereo not drawn), the Potency entry in assay [1], in assay [2], in assay [3], in assay [4], in assay [5] and in assay [6] was “inactive” each time. The Potency entry in assay [7] and in assay [8] was “inactive” each time.
With `ClCCN1CCOCC1`, the Potency entry in assay [1], in assay [2], in assay [3], in assay [4], in assay [5] and in assay [6] was “inactive” throughout. The Potency entry in assay [7] and in assay [8] was “inactive” each time.
On to `CCCCCCCCCCCCCCC(Br)C(=O)O` (stereo not drawn), for which the Potency result in assay [1], in assay [2], in assay [3], in assay [4], in assay [5] and in assay [6] was “inactive” throughout. Besides, the Potency entry in assay [7] and in assay [8] was “inactive” throughout.
